Compound activity from PubChem BioAssay.
Most compounds without a hit are left out; they make up all but 7.6% or so of the library.
MCF10A rerep = DNA re-replication induction in MCF 10a cells | Potency, µM (highest dose often 46.1 µM), for the others: top-dose activity, positive = re-replication, most hits filed as activators | MCF 10A DNA re-replication, Hoechst nuclear intensity, 48 h | 350,000 tested, 2.9% active; further: potency means the concentration at half of the fitted maximal effect; % of control where 0% means no effect; nearly all actives have a fitted effect of over 50% in size
KB-V1 cytotox = KB-V1 MDR subline cytotoxicity; KB-V1 MDR cells viability, CellTiter-Glo, 72 h; Potency, µM (top dose mostly 46.1 µM), most hits filed as cytotoxic; 400,000 tested, 3.4% active; further: potency means the concentration at half of the fitted maximal effect; on the % scale 0 is the no-effect control and ±100 the full control effect; nearly all actives have a fitted effect of over 60% in size
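Readout: CellTiter-Glo luminescence, 10 min after addition. Cells: KB-V1 MDR subline, 72 h at 37 degrees C with compound. Analysis: corrected, normalized data fitted to concentration-effect curves.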
SW480 rereplic = inducers of DNA re-replication in SW480 colon cancer cells; SW480 DNA re-replication, Hoechst DNA content imaging, 48 h; Potency, µM (doses to about 46.1 µM), without a hit: at the top dose re-replication activation, actives largely listed as activators; 340,000 tested, 1.8% active; AID 624297; further: potency means the concentration at half of the fitted maximal effect; % of control where 0% means no effect; nearly all actives have a fitted effect of over 55% in size
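DNA re-replication was detected as more nuclei of elevated Hoechst intensity after 48 hr exposure to compound (23 nL pinned per well of 250 cells).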
KCNH2 3.1 block = inhibitors of human KCNH2 3.1 potassium channel isoform; U2OS KCNH2 3.1, thallium flux FluxOr; stronger effect = lower value; 340,000 tested, 0.95% active; activity change, % (tested at about 1.8 µM);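 active means maximum activity change below -70%; inconclusive means maximum activity change from -70% to -50%; inactive means maximum activity change above -50%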;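 further: thallium influx rate constant from kinetic fluorescence after stimulation buffer; on the % scale 0 is the no-effect control and ±100 the full control effect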
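Normalized rate constant (relative to positive and negative DMSO controls) derived from a 2 min kinetic fluorescence read after stimulation; U2OS cells expressing the 3.1 isoform via virus at 1.77 x 10^8 /mL.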
KB-3-1 tox = KB-3-1 parental cell cytotoxicity; 400,000 tested, 1.4% active; AID 1347075; KB-3-1 viability, CellTiter-Glo ATP luminescence, 72 h; Potency, µM (highest dose often 46.1 µM), usual class: cytotoxic; further: potency means the concentration at half of the fitted maximal effect; on the % scale 0 is the no-effect control and ±100 the full control effect; nearly all actives have a fitted effect of over 60% in size
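KB-3-1 parental drug-naive adenocarcinoma cells in DMEM/10% FBS, incubated 72 h at 37 C with pin-transferred compounds across a concentration series. Viability by CellTiter-Glo luminescence; concentration-response curves fitted after normalization.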
KCNH2 WT inh = KCNH2 (human, wildtype) channel inhibition | activity change, % at 1.84 µM | AID 720551 | 340,000 tested, 0.37% active | U2OS, BacMam KCNH2, thallium flux FluxOr; stronger effect = lower value;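 active means maximum activity change below -70%; inconclusive means maximum activity change between -70% and -50%; inactive means maximum activity change above -50%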; further: on the % scale 0 is the no-effect control and ±100 the full control effect
Target sequence (Q12809 whole entry, looked up): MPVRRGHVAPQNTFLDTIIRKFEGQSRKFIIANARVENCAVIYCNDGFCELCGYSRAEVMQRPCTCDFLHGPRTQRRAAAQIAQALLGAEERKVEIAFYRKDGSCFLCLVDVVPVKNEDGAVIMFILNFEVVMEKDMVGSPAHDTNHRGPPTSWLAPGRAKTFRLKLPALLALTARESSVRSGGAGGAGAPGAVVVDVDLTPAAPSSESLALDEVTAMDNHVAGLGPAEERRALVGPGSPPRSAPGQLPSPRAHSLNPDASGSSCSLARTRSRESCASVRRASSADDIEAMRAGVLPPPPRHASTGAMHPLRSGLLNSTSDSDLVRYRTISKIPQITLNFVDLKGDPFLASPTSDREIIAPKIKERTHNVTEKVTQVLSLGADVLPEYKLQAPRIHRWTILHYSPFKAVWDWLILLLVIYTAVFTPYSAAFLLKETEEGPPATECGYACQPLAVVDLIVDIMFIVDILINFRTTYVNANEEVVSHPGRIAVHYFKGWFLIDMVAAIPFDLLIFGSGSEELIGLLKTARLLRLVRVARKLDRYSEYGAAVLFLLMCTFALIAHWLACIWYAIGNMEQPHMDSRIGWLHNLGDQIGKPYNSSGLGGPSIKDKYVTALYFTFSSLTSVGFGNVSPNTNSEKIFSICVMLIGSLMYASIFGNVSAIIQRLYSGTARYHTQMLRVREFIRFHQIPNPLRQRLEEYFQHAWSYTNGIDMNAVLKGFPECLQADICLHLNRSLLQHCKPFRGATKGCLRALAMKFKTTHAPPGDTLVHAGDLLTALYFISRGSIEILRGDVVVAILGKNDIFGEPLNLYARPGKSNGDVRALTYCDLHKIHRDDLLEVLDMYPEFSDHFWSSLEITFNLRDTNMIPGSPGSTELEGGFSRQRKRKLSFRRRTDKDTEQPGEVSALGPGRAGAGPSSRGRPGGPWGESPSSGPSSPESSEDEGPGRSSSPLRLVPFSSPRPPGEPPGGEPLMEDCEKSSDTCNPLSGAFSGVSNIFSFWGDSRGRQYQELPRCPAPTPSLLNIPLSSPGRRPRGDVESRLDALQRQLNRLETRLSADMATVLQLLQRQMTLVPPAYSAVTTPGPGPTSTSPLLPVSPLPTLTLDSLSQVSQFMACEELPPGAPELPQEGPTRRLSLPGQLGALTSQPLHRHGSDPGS
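U2OS cells transduced with wild-type KCNH2 virus are loaded with FluxOr dye for 45 min, and thallium flux is measured in kinetic reads before and after stimulation buffer. Rate constants are normalized to DMSO controls.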
* hit, by the source's call. Unless noted, the call rests on the fitted dose curve; in most records, active means well fitted curve in the direction sought with a large enough effect; inconclusive means small, poorly fitted or top-dose-only effect, or another doubt; inactive means no such curve, though single readings can be large; an effect the other way counts as inactive or inconclusive.

For COc1ccc(Nc2nc(-c3ccc(C)cc3)nc3ccccc23)c(OC)c1 the results were KB-V1 cytotox inactive and KB-3-1 tox inactive.
CC(=O)Nc1ccc(N/C=C/C(=O)c2ccc(C)o2)cc1 was read as MCF10A rerep 23µM*, KB-V1 cytotox inactive, SW480 rereplic 0%, KCNH2 3.1 block 3, KB-3-1 tox inactive and KCNH2 WT inh 11.
`Fc1ccc(CSc2nnc(-c3cnccn3)n2Cc2ccco2)cc1` gave MCF10A rerep 3%, KB-V1 cytotox inactive, SW480 rereplic -2%, KCNH2 3.1 block -19, KB-3-1 tox inactive and KCNH2 WT inh -7.
Cc1cccc(C(=O)OCc2cc(=O)n3ccsc3n2)c1 was read as KB-V1 cytotox inactive and KB-3-1 tox inactive.
`NC(=O)C1CCN(c2nccc(-c3ccc4c(c3)OCCCO4)n2)CC1` gave KB-V1 cytotox inactive and KB-3-1 tox inactive.
Screening COCCNC(=O)C(c1ccc(F)cc1)N(C(=O)CCC(=O)Nc1ccccn1)C1CCCCC1 (stereo unspecified) returned MCF10A rerep 13%, KB-V1 cytotox inactive, SW480 rereplic -5%, KCNH2 3.1 block 12, KB-3-1 tox inactive and KCNH2 WT inh -10.
For CC(C)CCn1c(NCCc2ccccc2)nc2c1c(=O)n(C)c(=O)n2C the results were MCF10A rerep 20%, KB-V1 cytotox 13µM*, SW480 rereplic -3%, KCNH2 3.1 block -8, KB-3-1 tox inconclusive and KCNH2 WT inh -12.
`Cc1nn(-c2nc3ccccc3[nH]2)c(N)c1-c1ccc(Cl)cc1` gave MCF10A rerep inconclusive, KB-V1 cytotox 18µM*, SW480 rereplic inconclusive, KCNH2 3.1 block -84*, KB-3-1 tox inconclusive and KCNH2 WT inh -6.
`CC(NC(=O)COC(=O)c1cn(-c2ccccc2)nc1-c1cccs1)c1ccccc1` (stereo unspecified) gave MCF10A rerep inconclusive, KB-V1 cytotox 21µM*, SW480 rereplic 6%, KCNH2 3.1 block -6, KB-3-1 tox inactive and KCNH2 WT inh 1.
`COc1ccc(C=NNC(=S)NN=Cc2ccc(OC)c(OC)c2)cc1OC` gave MCF10A rerep inconclusive, KB-V1 cytotox 0.23µM*, SW480 rereplic inconclusive, KCNH2 3.1 block -7, KB-3-1 tox 0.46µM* and KCNH2 WT inh -11.
CNC(=O)CC1C(=O)N(Cc2ccccc2)C(=S)N1NC(=O)c1cccc(F)c1 (stereo unspecified) was read as MCF10A rerep -7%, KB-V1 cytotox 21µM*, SW480 rereplic -9%, KCNH2 3.1 block 7, KB-3-1 tox inactive and KCNH2 WT inh -17.
Screening Cc1c(C(=O)O)[nH]c2ccc([N+](=O)[O-])cc12 returned MCF10A rerep -5%, KB-V1 cytotox inactive, SW480 rereplic -9%, KCNH2 3.1 block -3, KB-3-1 tox inactive and KCNH2 WT inh -1.
`COC(=O)c1ccc(-c2nc3ccc(C)cc3o2)cc1` gave MCF10A rerep inconclusive, KB-V1 cytotox inconclusive, SW480 rereplic 7.3µM*, KCNH2 3.1 block 0, KB-3-1 tox inconclusive and KCNH2 WT inh 0.
COc1cc(/C=N/NC(=O)Cn2cnc3c2c(=O)n(C)c(=O)n3C)ccc1O was read as MCF10A rerep 1%, KB-V1 cytotox inactive, SW480 rereplic 2%, KCNH2 3.1 block -5, KB-3-1 tox inactive and KCNH2 WT inh -7.
For O=C(Cn1c(-c2cccs2)cc2ccccc21)N1CCN(c2ccc(Cl)cc2)CC1 the results were KB-V1 cytotox inactive and KB-3-1 tox inactive.
